# Source: PubChem BioAssay (EPA / NIEHS)
# “And” between values parts separate entries of the source, which are not always exact repeats. Identical values can stand only once. Inconclusive results are not listed. The source made the active and inactive calls. Rule for the calls: active = hit-call score of the fitted dose curve at least 0.9, where 1 is the maximum; inconclusive = response in the unintended direction; inactive = score below 0.9.
# Experiments:
# [1] = molecular target: Estrogen receptor (Homo sapiens) + Estrogen receptor beta (Homo sapiens) (UniProt P03372+Q92731); test: OT_ER_ERaERb_1440: Odyssey Thera (OT) 24-hour HEK293T Protein-Complementation Assay for Estrogen Receptor-alpha/-beta Homodimer (AID 2283356);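 note: heteromer of ER alpha and ER beta binding domains; hits raise reporter fluorescence and both agonists and antagonists give an increase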
# In short: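 HEK293T cells stably expressing a PCA pair of ERα LBD (aa 310-547) and ERβ LBD (aa 263-489) were dosed for 24 h. Fluorescence intensity increase versus DMSO vehicle was fitted as gain-of-signal.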
# [2] = molecular target: Estrogen receptor beta (Homo sapiens) (UniProt Q92731); test: OT_ER_ERbERb_0480: Odyssey Thera (OT) 8-hour HEK293T Protein-Complementation Assay for Estrogen Receptor-beta/-beta Homodimer (AID 2283357);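 note: active means signal gain over DMSO baseline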
# In short: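 Fluorescence intensity, nuclear for agonists and nuclear plus cytoplasmic for antagonists, was quantified by laser scanning cytometry versus vehicle after 8 h treatment. The cells were HEK293T stably carrying ER beta LBD fragment-complementation partners.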
# [3] = molecular target: Retinoic acid receptor alpha (Homo sapiens) (UniProt P10276); test: NVS_NR_hRARa_Agonist: NovaScreen (NVS) Nuclear Receptor Binding Assay for human Retinoic Acid Alpha Receptor Agonism (RAR) (AID 2283361)
# In short: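 Cell-free TR-FRET binding readout with extracted receptor protein, read 2 hours after dosing; gain-of-signal fitted relative to DMSO. Screened in duplicate at 25 uM, actives then run in concentration-response.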
# [4] = molecular target: Peroxisome proliferator-activated receptor gamma (Homo sapiens) (UniProt P37231); test: NVS_NR_hPPARg: NovaScreen (NVS) Nuclear Receptor Binding Assay for human Peroxisome Proliferator-activated Receptor gamma (PPARg) (AID 2283370)
# In short: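 Cell-free binding to extracted PPARg protein, read by fluorescence polarization 2 h after dosing; loss of signal relative to DMSO baseline marks displacement. Primary screen in duplicate at 25 uM, actives retested in concentration series.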
# [5] = molecular target: human Dopamine Transporter (DAT), SLC6A3 (gene 6531) (UniProt Q01959); test: NVS_TR_hDAT: NovaScreen (NVS) Transporter Assay for human Dopamine Transporter (DAT) (AID 2283374);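 note: activity means loss of bound radioligand signal relative to DMSO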
# In short: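 Cell-free radioligand displacement binding at human DAT, 1 h after dosing, with filtration and scintillation counting. Primary screen in duplicate at 25 uM, actives then in concentration series. Loss of bound signal versus DMSO scored.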
# [6] = molecular target: PGR (gene 5241) (UniProt P06401); test: NVS_NR_hPR: NovaScreen (NVS) Nuclear Receptor Binding Assay for human Progestron Receptor (PR) (AID 2283360);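 note: active means loss of bound radioligand signal versus DMSO baseline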
# In short: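 T47D lysate; tritiated or iodinated radioligand; scintillation count at 18 h. DMSO = negative control/baseline. Primary: 25 uM, duplicate. Secondary: concentration series for actives.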
# [7] = molecular target: Glucocorticoid receptor (Homo sapiens) (UniProt P04150); test: NVS_NR_hGR: NovaScreen (NVS) Nuclear Receptor Binding Assay for human Glucocorticoid Receptor (GR) (AID 2283363);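 for AC50: activity is loss of specific radioligand binding signal relative to DMSO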
# In short: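 Cell-free radioligand displacement assay on extracted human GR, read 16 h after dosing by filter-based scintillation counting. Screened in duplicate at 25 uM, then concentration series for actives; loss of signal versus DMSO baseline.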
# [8] = molecular target: guinea pig Sigma Receptor, Non-selective Binding, SIGMAR1 (gene 100135589) (UniProt Q60492); test: NVS_OR_gSIGMA_NonSelective: NovaScreen (NVS) Nuclear Receptor Binding Assay for guinea pig Sigma Receptor, Non-selective Binding (AID 2283367)
# In short: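 Radioligand displacement on guinea pig brain membranes, read by filter-based scintillation counting 1 h after dosing. Loss of signal versus DMSO; initial duplicate single-point screen at 25 uM, actives followed in concentration series.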
# [9] = tested on: guinea pig Dopamine Transporter (DAT), gene 100714898; test: NVS_TR_gDAT: NovaScreen (NVS) Transporter Assay for guinea pig Dopamine Transporter (DAT) (AID 2283369);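 note: active compounds lower bound radioligand signal relative to DMSO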
# In short: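 Guinea pig striatal membranes; radioligand displacement measured by filter-based scintillation counting 2 h after dosing. Initial duplicate screen at 25 uM, then concentration-response up to 50 uM for hits; loss of signal versus DMSO baseline.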
# [10] = molecular target: human Serotonin Transporter (SERT), SLC6A4 (gene 6532) (UniProt P31645); test: NVS_TR_hSERT: NovaScreen (NVS) Transporter Assay for human Serotonin Transporter (SERT) (AID 2283372)
# In short: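 Radioligand binding to native SERT in human platelet membranes, read by filter-based scintillation counting 1 h after dosing. Primary screen in duplicate at 25 uM; actives followed up in concentration series; loss of signal versus DMSO baseline.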
# [11] = tested on: rat Norepinephrine Transporter (NET), gene 83511; test: NVS_TR_rNET: NovaScreen (NVS) Transporter Assay for rat Norepinephrine Transporter (NET) (AID 2283373)
# In short: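 Rat forebrain membranes; radioligand binding measured by filter-based scintillation counting 1 hour after dosing. Loss of specific binding versus DMSO baseline scored; primary screen in duplicate at 25 uM, actives followed up in concentration series.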
# [12] = molecular target: human Peroxisome Proliferator-activated Receptor alpha (PPARa), PPARA (gene 5465) (UniProt Q07869); test: NVS_NR_hPPARa: NovaScreen (NVS) Nuclear Receptor Binding Assay for human Peroxisome Proliferator-activated Receptor alpha (PPARa) (AID 2283359);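 note: activity means loss of TR-FRET signal versus DMSO baseline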
# In short: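 Cell-free TR-FRET binding assay with extracted PPARα protein, read 1 h after dosing. Primary screen in duplicate at 25 uM, with actives retested in concentration series. Loss of signal versus DMSO.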
# [13] = molecular target: human Adenosine Transporter (Adot), SLC29A1 (gene 2030) (UniProt Q99808); test: NVS_TR_hAdoT: NovaScreen (NVS) Transporter Assay for human Adenosine Transporter (Adot) (AID 2283368)
# In short: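 U937-derived membranes, cell-free radioligand binding, filter scintillation 1 h after dosing. 25 uM duplicate screen; hits (e.g. 30% inhibition) run in concentration-response up to 50 uM; loss of signal versus DMSO.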
# [14] = molecular target: human Thyroid Receptor Alpha (TRa), THRA (gene 7067) (UniProt P10827); test: NVS_NR_hTRa_Antagonist: NovaScreen (NVS) Nuclear Receptor Binding Assay for human Thyroid Receptor Alpha Antagonism (TRa) (AID 2283362);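 note: activity is loss of signal relative to DMSO baseline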
# In short: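 Cell-free binding assay on extracted receptor protein, read 1 h after chemical dosing by AlphaLISA chemiluminescence; loss of signal relative to DMSO baseline marks antagonism. Primary screen ran in duplicate at 25 uM, with concentration series for actives.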
# Chain of PGR (gene 5241) (P06401 whole entry, looked up): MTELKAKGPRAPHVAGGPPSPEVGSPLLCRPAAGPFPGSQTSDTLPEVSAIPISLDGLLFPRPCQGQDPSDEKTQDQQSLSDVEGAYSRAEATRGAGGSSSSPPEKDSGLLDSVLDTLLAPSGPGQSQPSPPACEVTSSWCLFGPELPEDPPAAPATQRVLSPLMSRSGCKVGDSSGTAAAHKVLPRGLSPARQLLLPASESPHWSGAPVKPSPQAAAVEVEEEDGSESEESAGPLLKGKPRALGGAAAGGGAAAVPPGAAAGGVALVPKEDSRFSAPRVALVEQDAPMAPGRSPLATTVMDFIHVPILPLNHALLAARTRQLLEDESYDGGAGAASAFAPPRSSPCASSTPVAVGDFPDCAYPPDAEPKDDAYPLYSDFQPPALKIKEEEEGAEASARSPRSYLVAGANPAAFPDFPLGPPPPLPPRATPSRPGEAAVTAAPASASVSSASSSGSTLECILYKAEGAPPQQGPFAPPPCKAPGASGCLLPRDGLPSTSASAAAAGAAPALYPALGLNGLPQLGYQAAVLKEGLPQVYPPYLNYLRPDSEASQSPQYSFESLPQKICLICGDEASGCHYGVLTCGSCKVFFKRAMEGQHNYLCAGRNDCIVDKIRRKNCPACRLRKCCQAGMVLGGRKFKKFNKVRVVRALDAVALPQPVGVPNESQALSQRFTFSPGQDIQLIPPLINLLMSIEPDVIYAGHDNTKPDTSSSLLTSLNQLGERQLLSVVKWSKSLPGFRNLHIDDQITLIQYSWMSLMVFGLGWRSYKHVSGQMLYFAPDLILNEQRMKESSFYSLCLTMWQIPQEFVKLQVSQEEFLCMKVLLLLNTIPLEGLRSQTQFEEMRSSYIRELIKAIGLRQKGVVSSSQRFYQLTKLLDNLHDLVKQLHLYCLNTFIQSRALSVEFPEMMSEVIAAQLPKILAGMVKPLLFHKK
# Chain of human Dopamine Transporter (DAT), SLC6A3 (gene 6531) (Q01959 whole entry, looked up): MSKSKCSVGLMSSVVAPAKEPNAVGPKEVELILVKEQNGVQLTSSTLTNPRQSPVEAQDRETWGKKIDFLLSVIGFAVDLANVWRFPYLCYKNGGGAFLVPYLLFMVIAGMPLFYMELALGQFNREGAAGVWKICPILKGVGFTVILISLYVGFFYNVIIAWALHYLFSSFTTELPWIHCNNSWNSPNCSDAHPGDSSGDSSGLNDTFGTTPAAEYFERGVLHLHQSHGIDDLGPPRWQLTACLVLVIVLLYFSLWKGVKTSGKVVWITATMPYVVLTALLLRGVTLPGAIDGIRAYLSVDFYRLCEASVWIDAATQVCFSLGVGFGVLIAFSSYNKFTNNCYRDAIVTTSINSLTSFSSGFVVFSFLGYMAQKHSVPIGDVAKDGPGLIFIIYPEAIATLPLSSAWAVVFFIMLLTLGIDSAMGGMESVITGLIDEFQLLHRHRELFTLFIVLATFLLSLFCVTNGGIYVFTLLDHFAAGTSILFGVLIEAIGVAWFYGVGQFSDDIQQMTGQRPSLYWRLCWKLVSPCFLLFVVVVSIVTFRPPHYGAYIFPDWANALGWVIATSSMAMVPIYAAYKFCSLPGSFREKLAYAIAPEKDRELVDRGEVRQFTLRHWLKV
# Chain of human Thyroid Receptor Alpha (TRa), THRA (gene 7067) (P10827 whole entry, looked up): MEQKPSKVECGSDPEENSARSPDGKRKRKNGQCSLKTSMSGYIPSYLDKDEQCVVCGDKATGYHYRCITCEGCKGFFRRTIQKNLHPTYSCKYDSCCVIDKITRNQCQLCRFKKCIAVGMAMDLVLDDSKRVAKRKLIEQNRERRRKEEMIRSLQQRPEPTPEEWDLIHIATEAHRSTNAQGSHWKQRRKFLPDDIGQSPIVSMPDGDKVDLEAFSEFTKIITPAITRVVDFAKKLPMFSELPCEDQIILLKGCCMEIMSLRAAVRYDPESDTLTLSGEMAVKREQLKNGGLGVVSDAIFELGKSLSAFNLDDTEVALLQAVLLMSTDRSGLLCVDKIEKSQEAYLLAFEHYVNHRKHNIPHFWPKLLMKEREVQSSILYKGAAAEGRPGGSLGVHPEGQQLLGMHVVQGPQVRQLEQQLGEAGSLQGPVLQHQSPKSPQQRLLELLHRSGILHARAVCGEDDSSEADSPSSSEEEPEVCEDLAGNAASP
# Chain of Peroxisome proliferator-activated receptor gamma (Homo sapiens) (P37231 whole entry, looked up): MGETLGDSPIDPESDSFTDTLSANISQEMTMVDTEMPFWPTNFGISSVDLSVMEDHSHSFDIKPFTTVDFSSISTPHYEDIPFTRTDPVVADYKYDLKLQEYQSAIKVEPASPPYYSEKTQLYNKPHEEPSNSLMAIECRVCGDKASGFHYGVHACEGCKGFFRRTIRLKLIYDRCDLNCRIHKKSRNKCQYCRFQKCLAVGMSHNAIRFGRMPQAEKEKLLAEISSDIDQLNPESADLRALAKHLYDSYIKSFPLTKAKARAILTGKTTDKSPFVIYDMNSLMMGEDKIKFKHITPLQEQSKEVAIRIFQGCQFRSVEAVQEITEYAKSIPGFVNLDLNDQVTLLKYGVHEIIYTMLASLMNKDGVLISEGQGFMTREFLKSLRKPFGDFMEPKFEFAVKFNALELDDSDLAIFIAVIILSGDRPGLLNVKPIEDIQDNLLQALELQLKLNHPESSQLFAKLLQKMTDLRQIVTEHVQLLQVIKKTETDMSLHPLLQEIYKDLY
# Chain of Estrogen receptor beta (Homo sapiens) (Q92731 whole entry, looked up, the tested form may be a part): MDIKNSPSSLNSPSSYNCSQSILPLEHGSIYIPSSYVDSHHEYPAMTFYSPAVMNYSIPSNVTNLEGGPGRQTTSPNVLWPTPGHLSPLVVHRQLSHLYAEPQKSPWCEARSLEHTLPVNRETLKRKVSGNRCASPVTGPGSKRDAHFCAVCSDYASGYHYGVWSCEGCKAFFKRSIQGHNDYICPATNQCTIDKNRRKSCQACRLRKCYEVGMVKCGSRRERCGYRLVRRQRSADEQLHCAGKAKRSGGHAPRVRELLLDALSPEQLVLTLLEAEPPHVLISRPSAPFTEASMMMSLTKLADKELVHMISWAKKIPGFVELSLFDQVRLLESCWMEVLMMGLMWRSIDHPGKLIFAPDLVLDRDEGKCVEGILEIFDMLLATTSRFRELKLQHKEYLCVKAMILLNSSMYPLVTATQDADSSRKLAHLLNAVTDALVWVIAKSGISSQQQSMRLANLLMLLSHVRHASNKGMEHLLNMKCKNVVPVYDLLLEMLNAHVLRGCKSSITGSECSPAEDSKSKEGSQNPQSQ
# Chain of Glucocorticoid receptor (Homo sapiens) (P04150 whole entry, looked up): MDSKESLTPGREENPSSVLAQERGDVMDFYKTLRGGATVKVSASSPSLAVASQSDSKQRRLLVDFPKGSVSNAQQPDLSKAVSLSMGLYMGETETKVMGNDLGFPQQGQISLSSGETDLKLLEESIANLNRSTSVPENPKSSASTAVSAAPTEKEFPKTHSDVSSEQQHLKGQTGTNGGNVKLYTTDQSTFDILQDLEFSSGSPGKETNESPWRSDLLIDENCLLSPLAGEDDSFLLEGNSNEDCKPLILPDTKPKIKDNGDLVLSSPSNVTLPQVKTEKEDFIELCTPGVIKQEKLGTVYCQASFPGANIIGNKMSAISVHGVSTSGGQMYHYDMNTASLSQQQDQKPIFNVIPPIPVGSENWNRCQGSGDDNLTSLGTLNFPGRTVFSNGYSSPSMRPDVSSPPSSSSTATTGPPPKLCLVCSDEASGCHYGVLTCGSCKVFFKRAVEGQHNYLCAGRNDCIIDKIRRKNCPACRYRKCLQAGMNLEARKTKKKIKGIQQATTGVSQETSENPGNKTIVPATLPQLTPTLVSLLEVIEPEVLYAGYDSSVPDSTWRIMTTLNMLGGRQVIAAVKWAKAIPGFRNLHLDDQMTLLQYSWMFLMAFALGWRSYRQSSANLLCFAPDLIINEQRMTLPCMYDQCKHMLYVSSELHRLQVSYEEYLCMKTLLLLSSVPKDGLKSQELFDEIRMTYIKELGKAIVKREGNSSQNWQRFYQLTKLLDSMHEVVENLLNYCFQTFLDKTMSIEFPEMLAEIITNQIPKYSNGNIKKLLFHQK
# Chain of Estrogen receptor (Homo sapiens) + Estrogen receptor beta (Homo sapiens) (P03372 whole entry, looked up, the tested form may be a part): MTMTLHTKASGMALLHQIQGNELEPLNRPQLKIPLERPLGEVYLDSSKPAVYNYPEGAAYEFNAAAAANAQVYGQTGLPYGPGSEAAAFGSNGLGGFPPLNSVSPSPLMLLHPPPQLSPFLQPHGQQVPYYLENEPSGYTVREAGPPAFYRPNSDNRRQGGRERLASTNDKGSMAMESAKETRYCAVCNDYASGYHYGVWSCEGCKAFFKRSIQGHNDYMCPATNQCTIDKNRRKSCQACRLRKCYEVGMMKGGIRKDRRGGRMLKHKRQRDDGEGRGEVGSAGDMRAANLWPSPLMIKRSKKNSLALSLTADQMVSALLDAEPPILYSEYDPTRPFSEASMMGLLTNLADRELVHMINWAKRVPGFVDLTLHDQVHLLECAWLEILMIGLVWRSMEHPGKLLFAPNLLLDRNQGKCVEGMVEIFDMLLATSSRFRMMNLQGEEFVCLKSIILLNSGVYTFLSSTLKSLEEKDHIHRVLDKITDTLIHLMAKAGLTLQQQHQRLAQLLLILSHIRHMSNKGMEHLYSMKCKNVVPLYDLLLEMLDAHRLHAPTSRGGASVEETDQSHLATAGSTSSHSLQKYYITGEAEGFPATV
# Chain of Estrogen receptor (Homo sapiens) + Estrogen receptor beta (Homo sapiens) (Q92731 whole entry, looked up, the tested form may be a part): as the sequence (Q92731 whole entry, looked up, the tested form may be a part) above
# Chain of guinea pig Sigma Receptor, Non-selective Binding, SIGMAR1 (gene 100135589) (Q60492 whole entry, looked up): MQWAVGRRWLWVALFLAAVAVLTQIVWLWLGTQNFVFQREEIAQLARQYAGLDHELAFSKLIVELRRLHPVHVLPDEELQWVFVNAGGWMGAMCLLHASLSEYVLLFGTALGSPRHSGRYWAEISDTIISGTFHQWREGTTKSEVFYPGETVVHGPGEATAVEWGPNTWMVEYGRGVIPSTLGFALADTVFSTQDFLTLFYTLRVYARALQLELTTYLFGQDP
compound,measurement,setting,value
CCO[Si](CCCNC(N)=O)(OCC)OCC,outcome,[1],inactive
same,outcome,[2],inactive
same,outcome,[3],inactive
c1ccc2ccccc2c1,outcome,[3],inactive
same,outcome,[4],inactive
c1ccc2n[nH]nc2c1,outcome,[2],inactive
same,outcome,[4],inactive
CC(=O)N1CCN(c2ccc(OC[C@H]3CO[C@](Cn4ccnc4)(c4ccc(Cl)cc4Cl)O3)cc2)CC1,outcome,[2],inactive
same,AC50,[5],11.2 µM (active)
CC(C)(O)c1ccc(CNC(=O)c2cccnc2Oc2ccc3nonc3c2)cc1,outcome,[1],inactive
same,outcome,[2],inactive
same,outcome,[6],inactive
same,outcome,[7],inactive
same,outcome,[4],inactive
CCCCOC(=O)CC(CC(=O)OCCCC)(OC(C)=O)C(=O)OCCCC,outcome,[2],inactive
CCOC(=O)O[C@H](C)OC(=O)c1ccc2c(c1)cc(C(=O)NC1CCN(C(C)C)CC1)n2Cc1cc(-c2ccc(Cl)s2)on1,outcome,[1],inactive
same,outcome,[2],inactive
same,AC50,[7],4.59 µM (active)
same,AC50,[8],0.226 µM (active)
same,AC50,[9],13.8 µM (active)
same,outcome,[10],inactive
same,AC50,[11],15.5 µM (active)
same,AC50,[5],3.21 µM (active)
Clc1ccccc1C(c1ccccc1)(c1ccccc1)n1ccnc1,outcome,[1],inactive
same,outcome,[2],inactive
same,AC50,[7],0.7 µM (active)
CC/C(=C(/CC)c1ccc(O)cc1)c1ccc(O)cc1,outcome,[12],inactive
same,outcome,[6],inactive
same,AC50,[7],177 nM (active) and 162 nM (active) and 1.27 µM (active)
same,AC50,[13],17.6 µM (active)
same,AC50,[5],16.2 µM (active)
CCCOC(=O)c1cc(O)c(O)c(O)c1,AC50,[1],49 µM (active)
same,AC50,[2],25.4 µM (active)
same,AC50,[9],25 µM (active)
same,outcome,[4],inactive
same,AC50,[5],10.8 µM (active)
O=C1CCC(C2CCCCC2)CC1,outcome,[2],inactive
same,outcome,[14],inactive
same,AC50,[8],25 µM (active)
same,outcome,[4],inactive
CN1C(=O)CC[C@H]1c1cccnc1,outcome,[2],inactive
same,outcome,[6],inactive
